MPTP block – permeability transition pore inhibition; isolated mouse mitochondria, Ca2+ swelling absorbance, 30 min; inhibition, % at 10 µM; 360,000 compounds, 1.4% hits;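 active means inhibition of 50% or more, scaled per plate between neutral and stimulator controls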;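 further: 0% = DMSO wells given calcium and 100% = 1 mM EGTA wells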
KLK7 zymogen act – activates the human kallikrein-7 zymogen; purified proKLK7, EDANS-DABCYL substrate fluorescence; 100% is mature enzyme control, 0% vehicle; activation, % at 7 µM; 370,000 compounds, 0.9% hits;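 active means activation above the mean of all tested compounds plus 3 SD, computed per campaign excluding outliers beyond control limits, cut at about 13% in these data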
ADAM10 inh – ADAM10 inhibition, QFRET primary screen; O14672; 370,000 compounds, 0.62% hits; recombinant ADAM10, EDANS/DABCYL FRET peptide cleavage, 3 h; inhibition, % at 7 µM; AID 720582;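 active means inhibition above a per-campaign cutoff equal to the mean of compounds falling between control-based bounds plus 3 SD, cut at about 20% in these data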;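 further: 0% = DMSO wells while the 100% control is not disclosed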
Target sequence (O14672 214-748 limits assumed): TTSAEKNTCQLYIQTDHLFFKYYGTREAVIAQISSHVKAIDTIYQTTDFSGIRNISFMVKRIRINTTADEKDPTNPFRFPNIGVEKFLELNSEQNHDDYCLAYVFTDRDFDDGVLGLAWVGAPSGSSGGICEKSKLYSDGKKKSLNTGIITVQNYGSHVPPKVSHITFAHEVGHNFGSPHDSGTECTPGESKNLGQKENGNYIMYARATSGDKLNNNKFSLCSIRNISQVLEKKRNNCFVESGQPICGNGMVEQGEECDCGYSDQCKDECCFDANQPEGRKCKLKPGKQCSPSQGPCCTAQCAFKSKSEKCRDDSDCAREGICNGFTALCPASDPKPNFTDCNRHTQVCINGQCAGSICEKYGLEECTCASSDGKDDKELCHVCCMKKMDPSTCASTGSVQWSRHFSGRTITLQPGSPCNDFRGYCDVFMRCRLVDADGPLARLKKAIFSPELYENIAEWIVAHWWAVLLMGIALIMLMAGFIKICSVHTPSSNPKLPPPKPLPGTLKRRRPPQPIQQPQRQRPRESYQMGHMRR
DSG3 Ab inh – inhibitors of pemphigus antibody binding to human desmoglein-3; P32926; DSG3-coupled beads, scFv-anti-DSG3-GFP binding, flow cytometry; stronger effect = lower value; binding (percent of control), % at 10 µM; 310,000 compounds, 0.48% hits; AID 588358;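 active means binding more than 3 SD below its plate's average and above zero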
rCAG RNA binder – binds r(CAG) RNA repeats. r(CAG) RNA repeat, TO-PRO-1 dye displacement fluorescence. 370,000 compounds, 1.3% hits. inhibition, % at 3 µM;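 active means inhibition above the plate cutoff, the mean of all test compounds on that plate plus 3 SD, cut at about 35% in these data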;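 further: 0% = DMSO alone and 100% = 100 µM mitoxantrone as full dye displacement; higher means more dye released from RNA so lower well fluorescence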
ADAM17 inh – ADAM17 inhibition, QFRET primary screen; inhibition, % at 6.95 µM; recombinant ADAM17, EDANS/DABCYL FRET peptide cleavage; 370,000 compounds, 0.83% hits; AID 720648;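 active means inhibition above the mean of compounds lying between control limits plus 3 SD, set per campaign, cut at about 8.5% in these data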;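 further: 0% = DMSO-only wells as the low control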
ADAM10 ctr – counter-screen for ADAM17 exosite inhibitors: inhibitors of human ADAM10; 2,900 compounds, 47% hits; recombinant ADAM10, EDANS/DABCYL FRET peptide cleavage, 3 h; inhibition, % at 6.95 µM; AID 743256; shares compounds with ADAM17 inh;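 active means mean inhibition over the triplicate runs exceeds the activity threshold set in the earlier primary screen, cut at about 20% in these data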;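 further: 0% = DMSO wells and 100% = marimastat wells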
ADAM17 confirm – confirmation of inhibitors of human ADAM17 | recombinant ADAM17, EDANS/DABCYL QFRET peptide cleavage | 2,900 compounds, 65% hits | inhibition, % at 6.95 µM | shares compounds with ADAM17 inh | AID 743257;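 active means mean inhibition across replicates above the hit cutoff set in the primary screen, cut at about 8.5% in these data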;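 further: 0% = DMSO wells and 100% = marimastat wells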
Starred values were filed as active, the others as inactive. An excerpt weighted towards active compounds, which were near 4.7% of everything screened.

For CCc1nc(N2CCOCC2)c(C#N)c2c1CCCC2 the results were MPTP block -1.1, KLK7 zymogen act -1.0, ADAM10 inh -159.4, DSG3 Ab inh 110.0, rCAG RNA binder -6.4 and ADAM17 inh -48.7.
Screening COC(=O)c1ccc(COC(=O)CNC(=O)c2ccc(-c3ccccc3)cc2)cc1 returned MPTP block 2.6, KLK7 zymogen act -0.2, ADAM10 inh -5.4, DSG3 Ab inh 104.8, rCAG RNA binder 5.8 and ADAM17 inh -0.6.
For N#Cc1ccc(S(=O)(=O)N2CCCc3nc(-c4ccc(Br)cc4)ccc32)cc1 the results were KLK7 zymogen act 0.4, ADAM10 inh -0.9, rCAG RNA binder 3.8 and ADAM17 inh -0.5.
For CCN(C(=O)c1cc(Cl)ccc1Cl)C1CCS(=O)(=O)C1 (stereo not given) the results were MPTP block -0.5, KLK7 zymogen act -0.3, ADAM10 inh -5.7, DSG3 Ab inh 91.2, rCAG RNA binder 1.2 and ADAM17 inh -1.2.
`CCc1cc2c(=O)nc3n(c2s1)Cc1ccccc1/C3=C(/O)c1cccc([N+](=O)[O-])c1` gave MPTP block -2.3 and DSG3 Ab inh 95.8.
`O=C(Oc1cccc(NC(=O)c2cccs2)c1)c1cccc(S(=O)(=O)N2CCCC2)c1` gave MPTP block 2.7, KLK7 zymogen act 0.1, ADAM10 inh 17.8, DSG3 Ab inh 102.9, rCAG RNA binder 9.3, ADAM17 inh 11.2*, ADAM10 ctr 26.5* and ADAM17 confirm 16.5*.
For O=C(O)CC1(CC(=O)NCc2ccc(C(F)(F)F)cc2)CCCCC1 the results were MPTP block 7.6, KLK7 zymogen act 0.1, ADAM10 inh -1.3, DSG3 Ab inh 102.1, rCAG RNA binder 13.3 and ADAM17 inh 1.5.
`CC(C)COc1cccc(C(=O)Nc2ccc(S(=O)(=O)N3CCOCC3)cc2)c1` gave MPTP block 4.9, KLK7 zymogen act 0.5, ADAM10 inh 14.0, DSG3 Ab inh 101.6, rCAG RNA binder 4.4, ADAM17 inh 9.1*, ADAM10 ctr 26.8* and ADAM17 confirm 17.2*.
Screening CC(C)Cn1cnc2c(Sc3c([N+](=O)[O-])ncn3C)nc(N)nc21 returned MPTP block -0.1, KLK7 zymogen act -0.8, ADAM10 inh 13.0, DSG3 Ab inh 120.5, rCAG RNA binder 0.7, ADAM17 inh 9.4*, ADAM10 ctr 16.4 and ADAM17 confirm 7.8.
CC(C)C[C@H](NC(=O)c1[nH]cnc1C(=O)Nc1ccccc1)C(=O)OC(C)(C)C was read as MPTP block 1.2, KLK7 zymogen act 0.2, ADAM10 inh 27.2*, DSG3 Ab inh 102.6, rCAG RNA binder 2.2, ADAM17 inh 14.0*, ADAM10 ctr 40.5* and ADAM17 confirm 20.2*.
`COC(=O)[C@]12C[C@H](CC(=O)NCc3ccc(C)o3)C(=O)N(Cc3cccc4ccccc34)C1=C[C@H](C(C)C)O[C@@H]2C1CC1` gave KLK7 zymogen act -0.1, ADAM10 inh 18.6, rCAG RNA binder 5.4, ADAM17 inh 11.1*, ADAM10 ctr 9.3 and ADAM17 confirm 8.9*.
For CC(=O)c1cccc(NC(=O)COC(=O)CCC(=O)c2ccc(F)cc2)c1 the results were MPTP block -0.4, KLK7 zymogen act 0.6, ADAM10 inh -2.6, DSG3 Ab inh 94.4, rCAG RNA binder 1.6, ADAM17 inh 8.9*, ADAM10 ctr -0.3 and ADAM17 confirm 3.9.
`CSCCC(NC(=O)c1ccccc1Cl)C(=O)NCCc1ccccn1` (stereo not given) gave MPTP block -1.5, KLK7 zymogen act 0.6, ADAM10 inh -12.1, DSG3 Ab inh 86.1, rCAG RNA binder 1.5 and ADAM17 inh -1.2.
For Cc1cccc(C(=O)N(CCc2ccccc2)Cc2ccccc2)c1[N+](=O)[O-] the results were MPTP block 0.2, KLK7 zymogen act -0.2, ADAM10 inh 14.0, DSG3 Ab inh 111.3, rCAG RNA binder 3.8, ADAM17 inh 8.8*, ADAM10 ctr 27.9* and ADAM17 confirm 13.0*.

Assay outcomes deposited in PubChem by several laboratories.
